Data published in PubChem BioAssay (Tox21).
Records with an inconclusive call do not appear. Where a call stands in place of a potency, no number is given. Values without a mark were called inactive. The source made the active and inactive calls. Calls come from the whole dose curve.

test: qHTS assay to identify small molecule agonists of the AP-1 signaling pathway - cell viability counter screen (AID 1159525); conditions: ME-180 (cervical carcinoma) AP-1-bla cells viability, ATP luminescence, 5 h; series mostly up to 76.8 µM; note: nearly all actives have a fitted effect of over 55% in size
From the text: National Center for Advancing Translational Sciences [NCATS]
NIH Chemical Genomics Center [NCGC]
U.S. Environmental Protection Agency [EPA]
National Institutes of Environmental Health Sciences [NIEHS]
National Toxicology Program [NTP]
U.S. Food and Drug Administration [FDA]
Activator protein-1 (AP-1), a transcription factor, plays an important role in tumor genesis by regulating genes involved in cell proliferation, differentiation, apoptosis, and angiogenesis. AP-1 activity is induced by a complex network of signaling pathways that involves extracellular signals, such as growth factors. The AP-1 protein complex formed from c-Fos and c-Jun binding to the AP-1 response element results in transcriptional activation of genes containing such elements within their promoter.
Low molecular weight molecules have been discovered and developed to modulate various components of these signaling pathways, for example, MAP kinase inhibitors. However, many points of pathway modulation remain untested due to the lack of chemical probes making this signaling locus of general interest.
Using a beta-lactamase reporter-gene under control of the AP-1 response element, a cell-based assay [CellSensor(TM) AP-1-bla ME-180 developed by Invitrogen Corp.] was used to measure EGF-induced signaling. The Tox21 10K library compounds were measured for their ability to positively modulate the action of EC50 EGF on reporter gene activity. Compounds were screened in a 15-pt titration series in 1536-well format. The cytotoxicity of the Tox21 compound library against this cell line was tested in parallel by measuring the intra cellular ATP content in the same wells.
Tox21 Assay Protocol Summary:
2500 cells/5uL in Opti-MEM medium containing 0.5% dialyzed FBS, 0.1 mM NEAA, 1 mM sodium pyruvate and 10 mM HEPES was dispensed into 1536-well black wall/clear bottom plates using a Multidrop dispenser and cells were cultured at 37 degrees Celsius overnight. Next day 23 nL of compounds dissolved in DMSO, positive controls or DMSO were delivered to each well using a pin tool. The plates were incubated at 37 degrees Celsius for 5 hours. 1 uL of LiveBLAzerTM B/G FRET substrate (Solution A+B+C+D) was added to each well using a Flying Reagent Dispenser. After incubated at room temperature for 2.5 hours the plates were measured on an EnVision plate reader at Excitation 405nm, Emission1=460nm and Emission 2=530nm. The %Activity was determined from the ratio of 460nm/530nm.
After the plates were read for Beta-Lactamase assay on Envision; 3 ul Cell Titer Glo (Promega) was added to measure the cytotoxicity and the plates were then incubated at RT in dark for 30 min. The luminescence was read on ViewLux (Perkin Elmer, Shelton, CT) using 6 sec exposure. ViewLux data was expressed as relative luminescence units.
For primary data analysis, raw plate reads for each titration point were first normalized relative to […] EGF control (100%) and DMSO only wells (basal, 0%).
For primary data analysis for viability assay, raw plate reads for each titration point were first normalized Tetra n-octyl ammonium bromide control (-100%) and DMSO (control, 100%).

SMILES	Potency	viability change, negative = cytotoxic
CC(C)(C)OCC1CO1 (stereo not given)	inactive	–
NCC(=O)CCC(=O)O	inactive	–
CN(C)C(=O)NC1(c2ccccc2)CCN(CC[C@@]2(c3ccc(F)c(F)c3)CN(C(=O)c3ccccc3)CCO2)CC1	inactive	–
COc1cc(Cl)ccc1Oc1ccc(Cl)cc1Cl	inactive	–
CC(=O)NO	inactive	–
NC(=O)C(c1ccccc1)(c1ccccc1)[C@@H]1CCN(CCc2ccc3c(c2)CCO3)C1	inactive	–
CCCCCC[C@@H](O)C/C=C\CCCCCCCC(=O)OC	inactive	–
C=C(C)C(=O)OCCOCC	inactive	–
O=C(O)c1ccc(S(=O)(=O)O)cc1C(=O)O	inactive	–
O=P(O)(OCc1ccccc1)OCc1ccccc1	inactive	–
COc1ccc(-c2nc3ccc(C4=NNC(=O)CC4C)cc3[nH]2)cc1 (stereo not given)	inactive	–
CN1C[C@H]2c3ccccc3Oc3ccc(Cl)cc3[C@@H]2C1	inactive	–
O=C(NCC1CN(c2ccc(N3CCOCC3=O)cc2)C(=O)O1)c1ccc(Cl)s1 (stereo not given)	inactive	–
CC(C)(O)c1ccc(CNC(=O)c2cccnc2Oc2ccc(F)cc2)cc1	inactive	–
CCC(CC)Nc1ccc(C)c(C)c1	inactive	–
COC(=O)c1ccc(I)cc1S(=O)(=O)NC(=O)Nc1nc(C)nc(OC)n1	inactive	–
Nc1ccccc1S(=O)(=O)c1ccccc1	inactive	–
C/C(=C(\CCOP(=O)(O)O)SC(=O)c1ccccc1)N(C=O)Cc1cnc(C)nc1N	–	-3.18% [at 6.97 µM]
CC/C=C\CCOC(=O)CC	inactive	–
O=C1OC(CN2CCOCC2)CN1/N=C/c1ccc([N+](=O)[O-])o1 (stereo not given)	inactive	–

SMILES	Potency	viability change, negative = cytotoxic
COc1cc2nc(N(C)CCCNC(=O)C3CCCO3)nc(N)c2cc1OC (stereo not given)	inactive	–
O=C(O)C1(C(=O)Nc2ccc(Cl)cc2Cl)CC1	inactive	–
Cn1c(=O)cc(Oc2ccc(F)cc2F)c2cnc(NCC(C)(C)O)nc21	inactive	–
COc1cc2nc(N3CCN(C(=O)C4COc5ccccc5O4)CC3)nc(N)c2cc1OC (stereo not given)	inactive	–
CC(=O)c1ccc2c(c1)N(CCCN(C)C)c1ccccc1S2	inactive	–
CCOC(=O)C(=O)CCc1ccccc1	inactive	–
CCCCCCCCO[C@@H]1O[C@H](CO)[C@@H](O)[C@H](O)[C@H]1O	inactive	–
CCCCNc1ccc(C(=O)OCCOCCOCCOCCOCCOCCOCCOCCOCCOC)cc1	inactive	–
CCOC(=O)Cc1cccc2ccccc12	inactive	–
COc1ccnc(CS(=O)c2nc3ccc(OC(F)F)cc3[nH]2)c1OC (stereo not given)	inactive	–
Cc1ccc(C(=O)Oc2ccc(C(O)CNC(C)(C)C)cc2OC(=O)c2ccc(C)cc2)cc1 (stereo not given)	inactive	–
C[N+](C)(C)CCOC(=O)CCC(=O)OCC[N+](C)(C)C	inactive	–
C[N+]1(CC2COC(c3ccccc3)(C3CCCCC3)O2)CCCCC1 (stereo not given)	inactive	–
CCOc1ccc(N)c([N+](=O)[O-])c1	inactive	–
CCCCCCCN	inactive	–
CN(C)CCN(Cc1ccsc1)c1ccccn1	inactive	–
O=C(O)CC(=O)C(=O)O	inactive	–
CC(C)C[C@H]1C(=O)N2CCC[C@H]2[C@]2(O)O[C@](NC(=O)[C@@H]3C=C4c5cccc6[nH]c(Br)c(c56)C[C@H]4N(C)C3)(C(C)C)C(=O)N12	inactive	–
Nc1ccc(N)c2c1C(=O)c1ccccc1C2=O	inactive	–
CC[N+](C)(CC)CCOC(=O)C(O)(c1ccccc1)C1CCCCC1 (stereo not given)	inactive	–
